# The supplement of paper PMC10981050
# “And” between values parts separate entries of the source, which are not always exact repeats. Identical values can stand only once.
# What was measured:
# Test in all cases: cell viability relative to vehicle control; higher = less cytotoxic
# [1] = system: K562; details: 10 µM; SRSF2 genotype: SRSF2 wt/wt
# How it was run: (§1)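 Four leukaemia lines, as CRISPR-edited mutant clones and isogenic wild-type clones, were tested against Selleck bioactive, kinase and epigenetic probe libraries after removal of identity-inconsistent compounds. Cells were exposed to a single 10 µM dose for 48 h, and CellTiter-Glo luminescence was then read. Viability was calculated relative to the on-plate vehicle control.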
# [2] = system: MARIMO; details: 10 µM
# How it was run: as §1
# [3] = system: MOLM14; details: 10 µM
# How it was run: as §1
# [4] = system: OCI-AML2; details: 10 µM
# How it was run: as §1
Structure (SMILES),cell viability [1],cell viability ([2]; SRSF2 genotype: SRSF2 P95H/wt),cell viability ([2]; SRSF2 genotype: SRSF2 wt/wt),cell viability ([3]; SRSF2 genotype: SRSF2 P95H/wt),cell viability ([3]; SRSF2 genotype: SRSF2 wt/wt),cell viability ([4]; SRSF2 genotype: P95H/wt),cell viability ([4]; SRSF2 genotype: wt/wt)
CCOc1ccn(-c2ccc(F)cc2)c(=O)c1C(=O)Nc1ccc(Oc2ccnc(N)c2Cl)c(F)c1,42%,69.1%,82.8%,11.3%,6.04%,20.9%,28.1%
CC(=O)Oc1cc(C)c(OC(C)=O)c2ccccc12 [Menadiol Diacetate],95.2%,49.6%,53.5%,15.3%,7.05%,5.63%,11.2%
COc1cc2ncnc(Nc3ccc(F)c(Cl)c3)c2cc1OCCCN1CCOCC1 [Gefitinib (ZD1839)],–,63.4%,63.1%,39.7%,45.2%,53.4%,50.9%
O=C(NCCN1CCOCC1)Nc1ccc(C(=O)/C=C/c2cccc(N3CCOCC3)n2)cc1,15.2%,21.2%,19.2%,1.13%,1.01%,5.44%,16.6%
O=C(CCCCCCNC(=O)c1cnc(N(c2ccccc2)c2ccccc2)nc1)NO,52.1%,17.6%,35.3%,2.73%,2.08%,0.54%,1.52%
C[C@@H](NC(=O)c1ncnc(N)c1Cl)c1ncc(C(=O)Nc2cc(C(F)(F)F)c(Cl)cn2)s1,51.4%,54.7%,58.1%,86.1%,95.3%,66.9%,69.8%
Nc1nc(N)c2nc(-c3ccccc3)c(N)nc2n1 [Triamterene],33%,98.2%,101%,93.7%,101%,101%,101%
O=C(O[C@@H]1Cc2c(O)cc(O)cc2O[C@H]1c1cc(O)c(O)c(O)c1)c1cc(O)c(O)c(O)c1 [Gallocatechin gallate],71%,91.1%,91.7%,77.3%,67.3%,94.1%,87.8%
COc1cccc(-c2ccc(NC(=O)C3=C(C(=O)O)CCC3)c(F)c2)c1 [Vidofludimus],93.2%,115%,120%,114%,108%,112%,112%
CCN(C)S(=O)(=O)Nc1ccc(F)c(C(=O)c2c[nH]c3ncc(-c4cnc(C5CC5)nc4)cc23)c1F,59.2%,83.6%,87.5%,79.3%,92.7%,91.5%,84.7%
COc1ccc(N2C(=O)/C(=C\c3ccc([N+](=O)[O-])s3)SC2=S)cc1,66.2%,71.8%,52.8%,36.7%,58.2%,0.66%,5.17%
O=C1[C@H](Cc2ccc(O)cc2)N2C(=O)CCN(C(=O)NCc3ccccc3)[C@H]2CN1Cc1cccc2ccccc12,47% and 37.9%,60.6% and 53.5%,59.4% and 48.2%,63.6% and 52%,43.8% and 35.6%,54.4% and 45.4%,42.3% and 36.8%
O=C(NC1CC1)c1cc(-c2cccs2)on1 [Isoxazole 9 (ISX-9)],53.5%,58.5%,63%,46.8%,35.5%,74.8%,74.7%
CC(Nc1nc(N2CCCC2)nc2ccccc12)c1ccccc1 (stereo not given) [Importazole],29.2%,46.3%,64.7%,51.2%,48.2%,51.8%,58.2%
C[C@H](CS)C(=O)N1CCC[C@H]1C(=O)O [Captopril (Capoten)],–,103%,106%,102%,102%,97.7%,97.8%
COc1cc2/c(=N/c3ccc(Br)cc3F)nc[nH]c2cc1OCC1CCN(C)CC1 [Vandetanib (ZD6474)],41%,83%,97.2%,57.6%,68.6%,77.3%,75.4%
